“And” between values parts separate entries of the source, which are not always exact repeats. Equal entries are not always repeated. Results filed as inconclusive are left out. The source made the active and inactive calls. Unless noted, calls come from the whole dose curve; as a rule, active = well fitted curve in the direction sought with a large enough effect; inconclusive = small, poorly fitted or top-dose-only effect, or another doubt; inactive = no such curve, though single readings can be large; an effect the other way counts as inactive or inconclusive. Where a SMILES comes first, the peptide text is derived from it. [ ]: non-standard residue; d: D form. The star is where a group is joined. Benzoyl(4-tBu) = CC(C)(C)c1ccc(C(=O)*)cc1; Lys(Et2) = CCN(CC)CCCC[C@H](N)C(=O)O
Assays:
[1] = qHTS to identify inhibitors of the type 1 interferon - major histocompatibility complex class I in skeletal muscle: primary screen against the NCATS Mechanism Interrogation Plate v5.0 (MIPE) Libary (AID 1347411); conditions: iHSKM cells + IFN-b, HiBiT-tagged MHC-I luminescence, 24 h; series mostly up to 45.8 µM; note: nearly all actives have a fitted effect of over 65% in size; note: potency is the fitted concentration of half-maximal effect;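 for activity change, negative = inhibition: plate controls were vehicle for no effect and reference inhibitor for full effect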
Procedure, shortened: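 HLA-B HiBit myoblasts, dexamethasone-free medium + 4 ng/ml IFN-b, 24 h compound, 11-pt 1:3 from 46 uM final. Readout: Nano-Glo HiBiT lytic luminescence after 10 min lysis, RT.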

[2] = Primary qHTS for inhibitors of nuclear receptor binding SET domain protein 2 (NSD2) in an isogenic RCH-ACV NSD2 p.E1099K mutant (9B) (AID 1645876); conditions: RCH-ACV NSD2 E1099K (9B) viability, CellTiter-Glo, 72 h; series mostly up to 44.9 µM; note: nearly all actives have a fitted effect of over 70% in size; note: potency is the fitted concentration of half-maximal effect
[3] = Primary qHTS for inhibitors of nuclear receptor binding SET domain protein 2 (NSD2) in an RCH-ACV wild type WT cells (2C) (AID 1645877); conditions: RCH-ACV (leukaemia line) NSD2 WT (2C) viability, CellTiter-Glo, 72 h; series mostly up to 44.9 µM; note: nearly all actives have a fitted effect of over 70% in size; note: potency is the fitted concentration of half-maximal effect
[4] = target: Glutathione peroxidase 1 (Homo sapiens) (UniProt P07203); assay: Primary qHTS Assay for Inhibitors of Recombinant Selenoprotein Glutathione Peroxidase 1 (GPX1) (AID 1845191); conditions: recombinant GPX1, GR-coupled NADPH fluorescence, 15 min; series mostly up to 48.8 µM; note: nearly all actives have a fitted effect of over 65% in size
Sequence of Glutathione peroxidase 1 (Homo sapiens) (P07203 whole entry, looked up): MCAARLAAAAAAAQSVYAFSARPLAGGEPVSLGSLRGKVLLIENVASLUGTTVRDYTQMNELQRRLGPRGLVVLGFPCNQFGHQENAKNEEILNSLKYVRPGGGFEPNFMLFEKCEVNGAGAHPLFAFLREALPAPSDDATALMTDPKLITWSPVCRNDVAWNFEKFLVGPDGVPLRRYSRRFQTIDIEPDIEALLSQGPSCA
Procedure, shortened: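 GPX1 10 nM, GR 100 nM, GSH 1 mM, NADPH 0.5 mM, CHP 0.5 mM (final). 30-min cpd preincubation, RT. Ex340/Em450 read t=0, t=15 min.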

[5] = qHTS drug screen for cell cycle checkpoint inhibitors in PARPi-resistant BRCA-mutant ovarian cancer cell lines. (AID 1963452; calls by dose curve; note: potency is the fitted concentration of half-maximal effect); conditions: PEO1/OlaR viability, CellTiter-Glo luminescence, 96 h; for Z-AUC: stronger effect = lower value
Procedure, shortened: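 PEO1, PEO4 and PEO1/OlaR ovarian cancer cells, 600 per well, exposed 96 h at 37C to a dilution series. Viability read by CellTiter-Glo luminescence, normalized to DMSO and empty wells; activity summarized as Z-AUC.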

[6] = target: Phospholipid hydroperoxide glutathione peroxidase GPX4 (Homo sapiens) (UniProt P36969); assay: Primary qHTS Assay for Inhibitors of Recombinant Selenoprotein Glutathione Peroxidase 4 (GPX4) (AID 1845192); conditions: recombinant GPX4, GR-coupled NADPH fluorescence, 15 min; series mostly up to 50 µM; note: nearly all actives have a fitted effect of over 65% in size; for activity change, negative = inhibition: % is set by controls: 0 for no effect and ±100 for the full control effect
Sequence of Phospholipid hydroperoxide glutathione peroxidase GPX4 (Homo sapiens) (P36969 whole entry, looked up): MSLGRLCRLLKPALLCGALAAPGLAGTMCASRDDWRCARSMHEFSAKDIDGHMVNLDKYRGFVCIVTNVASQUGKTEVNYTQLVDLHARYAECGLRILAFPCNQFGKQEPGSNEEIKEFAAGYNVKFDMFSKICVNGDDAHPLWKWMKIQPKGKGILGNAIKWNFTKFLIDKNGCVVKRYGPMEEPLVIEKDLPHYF
Procedure, shortened: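 qHTS, GR-coupled: GPX4 200 nM + cpd 30 min RT → GSH 1 mM, NADPH 0.5 mM, GR 100 nM → CHP 0.5 mM start; fluor 340/450 at t0 and t15 min; no-enzyme wells as control.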

[7] = target: Luciferin 4-monooxygenase (Photinus pyralis) (UniProt P08659); assay: Biochemical firefly luciferase enzyme assay for NPC (AID 624030);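 note: purified P. pyralis luciferase at 10 nM with luciferin and ATP substrate; 0% = DMSO and -100% = full luciferase inhibition by PTC124 control; nearly all actives have a fitted effect of over 70% in size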; conditions: purified P. pyralis luciferase, luminescence, 5 min; series mostly up to 58.6 µM
Sequence of Luciferin 4-monooxygenase (Photinus pyralis) (P08659 whole entry, looked up): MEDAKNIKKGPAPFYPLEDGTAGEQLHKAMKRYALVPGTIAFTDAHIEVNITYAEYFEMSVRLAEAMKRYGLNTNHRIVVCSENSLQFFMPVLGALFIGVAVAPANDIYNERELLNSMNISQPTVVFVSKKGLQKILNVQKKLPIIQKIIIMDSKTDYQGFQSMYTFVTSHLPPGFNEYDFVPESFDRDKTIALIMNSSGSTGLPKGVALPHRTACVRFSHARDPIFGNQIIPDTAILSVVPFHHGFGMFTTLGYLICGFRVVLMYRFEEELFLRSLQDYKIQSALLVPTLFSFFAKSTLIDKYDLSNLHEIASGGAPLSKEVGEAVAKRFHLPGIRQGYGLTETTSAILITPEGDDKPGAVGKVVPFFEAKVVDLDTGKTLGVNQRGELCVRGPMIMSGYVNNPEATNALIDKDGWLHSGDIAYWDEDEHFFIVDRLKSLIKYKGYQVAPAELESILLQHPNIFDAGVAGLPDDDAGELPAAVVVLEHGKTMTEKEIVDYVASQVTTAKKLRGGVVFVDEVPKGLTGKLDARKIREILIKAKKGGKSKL
Procedure, shortened: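 Counter-screen for direct inhibition of the luciferase enzyme by approved-drug library compounds, run at 10 nM enzyme in 50 mM Tris acetate (final). Luminescence was read within 5 min of enzyme-buffer addition and normalized to PTC124 versus DMSO (0%).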

[8] = measured here: PEO1 parental Z-AUC

Structure (SMILES)	activity change, negative = inhibition [1]	Potency [2]	Potency [3]	outcome [4]	Z-AUC [5]	Z-AUC [5, 8]	Z-AUC ([5]; measured here: PEO4 Z-AUC)	Potency [1]	Potency [6]	Potency [4]	Potency [5]	Potency [7]
Cn1cc(-c2nc(N[C@@H]3CCCC[C@@H]3N)c(F)c3c2C(=O)NC3)cn1	-16.3% [at 5.1 µM] (inactive)	662 nM (active)	590 nM (active)	inactive [at 4.49 µM]	0.172 (inactive)	0.884	0.422					
CCN(CC)CCCC[C@H](NC(=O)[C@H](CC(C)C)NC(=O)[C@H](C)NC(=O)[C@H](Cc1ccccc1)NC(=O)c1ccc(C(C)(C)C)cc1)C(=O)N[C@@H](CO)C(=O)OC ({Benzoyl(4-tBu)}-FAL[Lys(Et2)]S-OMe)		inactive	inactive		-0.334 (inactive)	0.227	-0.0734	inactive	inactive			
COc1cc2c3c(n(CCCN4CCOCC4)c(=O)c2cc1OC)-c1cc2c(cc1C3=O)OCO2		372 nM (active)	209 nM (active)		-2.49 (inactive)	-2.16	-0.656	inactive		inactive		
CN1C(=O)N[C@H](Cc2c[nH]c3c(Cl)cccc23)C1=O		inactive	inactive		0.358 (inactive)	0.688	0.653	inactive		inactive		
[2H]c1nc(C)nc([2H])c1-c1cc(NC[C@@H](C)c2cccc3c(C(=O)NC)ccnc23)ncn1		inactive	inactive		1.38 (inactive)	1.26	1.18	inactive		inactive		
CO[C@H]1/C=C/O[C@@]2(C)Oc3c(C)c(O)c4c(O)c(c5c(nc6cc(C)ccn65)c4c3C2=O)NC(=O)/C(C)=C\C=C\[C@H](C)[C@H](O)[C@@H](C)[C@@H](O)[C@@H](C)[C@H](OC(C)=O)[C@@H]1C		20900 nM (active)	23500 nM (active)		-0.712 (inactive)	-1.19	-1.09	inactive		inactive		
CC(C)(O)c1coc(S(=O)(=O)NC(=O)Nc2c3c(cc4c2CCC4)CCC3)c1		inactive	inactive		-0.755 (inactive)	-0.798	-1	inactive		inactive		
CNCCCOc1cc(F)c(-c2c(Cl)nc3ncnn3c2N[C@@H](C)C(F)(F)F)c(F)c1		66.1 nM (active)	46.8 nM (active)			-1.35	-1.7	inactive		inactive	155 nM (active)	
Cc1c(-c2c(-c3ccc(F)o3)sc3ncnc(O[C@@H](Cc4ccccc4OCc4ccnn4CC(F)(F)F)C(=O)O)c23)ccc(OCCN2CCN(C)CC2)c1Cl		662 nM (active)	166 nM (active)		0.0867 (inactive)	0.964	1	inactive		inactive		
O=C(NCc1ccccc1)[C@H](Cc1ccccc1)NC(=O)[C@H]1O[C@@H]1C(=O)NCCc1ccc(O)cc1		23500 nM (active)	18600 nM (active)		1.49 (inactive)	0.636	0.423	inactive	inactive			
C[C@H](NC(=O)CCC(F)(F)F)C(=O)N[C@@H]1C(=O)N(CCO)c2ncccc2-c2ccccc21		inactive	inactive		-0.268 (inactive)	0.166	-0.664	inactive		inactive		
CN1CCN(C(=O)c2ccc(-c3ccc4c(C=O)c(O)ccc4c3)s2)CC1		inactive	inactive		1.23 (inactive)	0.551	0.471	29400 nM (active)		inactive		
N=C1S/C(=C\c2ccc(-c3ccc4c(c3)C(=O)NC4=O)o2)C(=O)N1c1ccc(Br)cc1		inactive	inactive		0.761 (inactive)	0.782	0.462	inactive		inactive		
Nc1nc(F)nc2c1ncn2[C@@H]1O[C@H](COP(=O)(O)O)[C@@H](O)[C@@H]1O		1860 nM (active)	1860 nM (active)		-1.15 (inactive) and -1.44 (inactive)	-1.36 and -1.18	-0.49 and -0.861	inactive	inactive	inactive		inactive
O=C(O)CCCCN(CCc1ccccc1OCc1ccc(CCc2ccccc2)cc1)Cc1ccc(C(=O)O)cc1		inactive	inactive		0.163 (inactive)	0.492	0.773	inactive		inactive		
O=C(/C=C/N1C[C@H]2C[C@@H]1CN2c1ccccn1)c1ccccc1O		inactive	inactive		1.02 (inactive)	0.925	0.836	inactive		inactive		
CCN(CC)CCNc1ccc(C)c2sc3ccccc3c(=O)c12		5900 nM (active)	5250 nM (active)		-1.21 (inactive)	-0.605	-0.562	26200 nM (active)		inactive		
COC(=O)/C=C/C(=O)OC		inactive	inactive		-0.0504 (inactive)	0.852	0.675	inactive	inactive			
O=C(CCCCCCC(=O)N/N=C/c1ccc(N(c2ccccc2)c2ccccc2)cc1)NO		1180 nM (active)	1480 nM (active)		1.09 (inactive)	0.912	0.729	18600 nM (active)				
CCC(C)CNCC(=O)N1CCc2sccc2C1c1cccc(C)n1 (configuration not stated)		inactive	inactive		-0.668 (inactive)	-0.627	-0.749	inactive	inactive			
COc1ccc2c(c1)C(c1ccc(F)cc1)=C(CN1CCCC1)CO2		inactive			-0.385 (inactive)	0.0924	0.0293	inactive		inactive		

— PubChem BioAssay (NCATS)
